Columns and labels:
Test in all cases: PBM binding z-score (relative to random genomic background probes); higher = stronger binding; sequences stand for … in GC…GCGATTGACAGCGTAGAATGAAGG
[1] = system: PPARg:RXRa DBDmut IVT, anti-RXR (DBD mutation: RXRa K156A/R161A, NR concentration 270 nM, RXRa partner concentration 90 nM)
Method in brief: (§1)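 Ligand-free nuclear receptor dimers were applied to custom Agilent 4×180K protein-binding microarrays whose double-stranded probes carried direct-repeat seeds, single-nucleotide variants, half-site ablations and random human genomic background sequences in 34-nt variable regions. Incubation lasted 1 h. Binding z-scores were computed against the random background probes from regression-normalized fluorescence.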

[2] = system: PPARg:RXRa IVT, anti-PPARg (NR concentration 270 nM, RXRa partner concentration 90 nM)
Method in brief: as §1

[3] = system: PPARg DBDmut:RXRa IVT, anti-PPARg (DBD mutation: PPARg1 K132A/R137A, NR concentration 270 nM, RXRa partner concentration 90 nM)
Method in brief: as §1

[4] = system: PPARg DBDmut IVT, anti-PPARg (DBD mutation: PPARg1 K132A/R137A, NR concentration 270 nM)
Method in brief: as §1

[5] = system: PPARg homodimer (NR concentration 180 nM)
Method in brief: as §1

[6] = system: PXR:RXRa (NR concentration 270 nM, RXRa partner concentration 90 nM)
Method in brief: as §1

[7] = system: PXR homodimer (NR concentration 270 nM)
Method in brief: as §1

[8] = system: RARa:RXR (NR concentration 270 nM, RXRa partner concentration 90 nM)
Method in brief: as §1

[9] = system: RARa homodimer (NR concentration 270 nM)
Method in brief: as §1

[10] = system: RARb:RXRa (NR concentration 270 nM, RXRa partner concentration 90 nM)
Method in brief: as §1

| Sequence | PBM binding z-score [1] | PBM binding z-score [2] | PBM binding z-score [3] | PBM binding z-score [4] | PBM binding z-score [5] | PBM binding z-score [6] | PBM binding z-score [7] | PBM binding z-score [8] | PBM binding z-score [9] | PBM binding z-score [10] |
| --- | --- | --- | --- | --- | --- | --- | --- | --- | --- | --- |
| GCTAGTTGGTCAGTAAACGGTCACACACCGGTCG | 0.107 | 0.661 | 0.0589 | -0.0564 | 0.967 | 0.0338 | 0.06 | 0.591 | 0.301 | 1.76 |
| TCTATTAGTTGATTAGGGCAACCGGAACAGCGGA | 2.14 | 1.3 | 0.694 | 0.839 | 1.02 | 0.35 | 0.534 | 0.296 | 0.818 | 1.06 |
| TCTAGTTGGTCACCGAGGTCACACACGACGGGTA | 2.51 | 4.29 | 1.31 | 2.33 | 3.73 | 5.31 | 2.5 | 5.61 | 1.78 | 3.92 |
| AGTAGCAGGCCAAGTTTGGGTCACTCAAACAAAG | 0.369 | 1.17 | -1.1 | -1.36 | 0.195 | 0.663 | -0.57 | 1.64 | -0.486 | 1.72 |
| CCTCAGAGGACAGAAGGTCAGAGCTGTCCGCTTT | 0.0276 | 0.424 | -0.801 | -2.11 | 1.69 | 1.66 | -0.179 | 2.01 | 0.177 | 3.41 |
| TGAATGAGGTCATAAGATCAGGGAACGTTGCAAA | 4.55 | 5.82 | 2.51 | 1.96 | 1.71 | 4.37 | 0.734 | 5.17 | 0.421 | 4.55 |
| TGTCAAAGTTGAAAGGTAACGTAAGTATCCACAC | -0.206 | 3.18 | 0.664 | 0.491 | 0.376 | 1.38 | 0.066 | 2.56 | 0.0354 | 2.15 |
| CTGCCAAGGTGAACAAGGTCGTTGATTACTATTC | 2.22 | 2.18 | -0.417 | -1 | 0.571 | 2.35 | 1.73 | 1.9 | -0.469 | 2.08 |
| GCGACTGGGGCATCAGCAGATTACCATAACTTAA | 4 | 2.69 | 0.0111 | -0.326 | -0.0673 | -0.385 | -0.328 | -0.267 | 0.336 | 0.39 |
| CAGCCTAGGTCAGGGCCATTATAGGAGGAACGTT | 1.48 | 1.78 | -0.531 | -0.742 | 0.564 | 0.649 | -0.202 | 1.15 | 0.229 | 3.45 |
| CCTACTGGGCCAAATGTCATTGATTCCAATGCTC | 4.77 | 4.36 | 0.17 | 0.471 | 0.28 | -0.184 | -0.329 | 0.0171 | -0.233 | 0.654 |
| GCGACTGGGGCAAAGCAGGATACCATAAGGTTGG | 4.62 | 3.04 | -0.478 | -1.16 | -0.484 | -0.583 | -0.738 | -0.211 | -0.407 | 0.604 |
| TCTCGGAGGACACGAGGGTCAGAGCTTTCCAGAG | 1.25 | 0.292 | -0.358 | -0.909 | 0.294 | 0.835 | -0.16 | 1.46 | -0.665 | 2.38 |
| CCTACTGGGCCATCAGGACATTGATATCAACGTT | 3.58 | 3.83 | 0.0869 | 0.0679 | 0.687 | -0.0432 | -0.0909 | 0.486 | 0.102 | 0.235 |
| AGAATGAGGTTATCAAAGATCAGGGAAACGCTTG | 2.98 | 2.51 | 1.56 | 0.266 | 0.544 | 1.25 | 0.0151 | 1.6 | 0.154 | 1.33 |
| TTACCAAGGTGAAAGGTCGTTGGTGCACGCCTTG | 3.18 | 5.34 | 0.205 | 0.977 | 2.46 | 4.31 | 0.449 | 6.09 | -0.639 | 3.31 |
| CCCAGTAGGTTATGGGGCATTCAGGCAACGGTGA | 3.64 | 4.66 | -0.461 | -0.268 | 0.645 | -0.0768 | -0.414 | 0.112 | -0.0462 | 0.967 |
| ATCTCTAGGTAAGACTCAGTTCACTGAAGAACGC | 1.88 | 1.2 | 0.951 | 1.23 | 0.997 | 1.71 | 1.12 | 1.01 | 0.789 | 0.577 |
| CCGACTGGGGCAGAAAGGTTACTATACCATCCGG | 2.21 | 1.68 | -0.665 | -1.26 | 0.373 | 0.533 | -0.207 | 1.18 | -0.156 | 1.53 |
| TCCTATAGGTAAATGCTAGGTGAAAGTCCGATCT | 2.2 | 1.3 | 0.193 | 0.879 | -0.495 | 0.0422 | -0.266 | 0.694 | 0.208 | 0.523 |
| ACCGAAAGGTCGAGGTGAGTATAGAGAAAGGGAA | 0.771 | 2.17 | 0.276 | 0.807 | 1.13 | 2.31 | 0.286 | 3 | 0.981 | 4.17 |
| TTACCAAGGTGAAGGTTGTTGATCCCTCTGTAGA | 1.42 | 2.94 | 0.413 | -0.108 | 0.542 | 0.665 | -0.348 | 0.887 | -0.403 | 1.58 |
| CGAAAGAGGGCATGAGTTGATAGCAAATGCCGAT | 2.11 | 1.03 | 0.384 | -0.376 | -0.223 | 0.604 | -0.0785 | 0.777 | -0.0626 | 2.08 |

— the supplement of paper PMC6555819
